Assay outcomes as filed in PubChem.
INS-1E GSIS act: GLuc luminescence reporter in INS-1E cells, primary screen for activators of glucose-dependent secretion of insulin; INS-1E GLuc reporter insulin secretion, 2-3 h; activation, % at 16.6 µM; hit rate 0.61% among 370,000;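 active = lowest replicate activation of at least 40%, so every replicate reaches that level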
DENV2 CPE rescue: protects cells from dengue virus 2 cytopathic effect | DENV2-infected cells, cytopathic effect rescue, plate reader | CPE inhibition, % at 9.99 µM | hit rate 1.7% among 350,000 | AID 651640; in the data active = CPE inhibition above about 20%, passing the limit was not always enough; inconclusive = no clear call, values can overlap the other calls; tested in BHK-21 cells
RAD52 anneal inh: blocks human RAD52 DNA annealing; inhibition, % at 18.7 µM; recombinant RAD52 DNA annealing, FRET fluorescence; hit rate 0.46% among 360,000; P43351;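 active = every replicate showing at least 50% inhibition; inconclusive = mean inhibition at least 50% but not in every replicate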
Target sequence (P43351 whole entry, looked up): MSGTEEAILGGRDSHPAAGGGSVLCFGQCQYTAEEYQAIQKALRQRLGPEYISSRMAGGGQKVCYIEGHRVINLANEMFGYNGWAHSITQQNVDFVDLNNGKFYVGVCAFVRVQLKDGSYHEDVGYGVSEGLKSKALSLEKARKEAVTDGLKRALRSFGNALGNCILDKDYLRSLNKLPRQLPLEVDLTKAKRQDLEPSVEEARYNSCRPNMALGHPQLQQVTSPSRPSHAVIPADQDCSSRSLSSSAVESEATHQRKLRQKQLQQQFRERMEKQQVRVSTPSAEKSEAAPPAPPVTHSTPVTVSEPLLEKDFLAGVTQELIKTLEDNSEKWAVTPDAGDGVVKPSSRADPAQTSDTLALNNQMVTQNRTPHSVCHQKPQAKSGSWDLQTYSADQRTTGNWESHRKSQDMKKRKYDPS
RAD54 branch: RAD54 (human) branch migration inhibition; Q92698; RAD54 Holliday junction branch migration, FAM/BHQ fluorescence; inhibition, % at 10.4 µM; hit rate 0.14% among 360,000; AID 602329;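 active = mean normalized replicate activity at least 40 and at least half of replicates scoring 40 or more; inconclusive = only one of the two criteria met; inactive = mean below 40 and under half of replicates reaching 40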;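 note: inhibitors cause a drop in the FAM fluorescence signal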
dFosB act-1: mouse delta FosB homodimer activation. purified delta FosB, TAMRA-CDK5 oligo fluorescence polarization; percent of positive-control signal above neutral wells. activation, % at 25 µM. hit rate 0.99% among 340,000. AID 493131;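 active = mean activation above about 17%, with every replicate also reaching it, limit read from the data, passing the limit was not always enough; inconclusive = only one of the two conditions met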
MLL AF4-AF9 inh: inhibitors of human MLL-AF4/AF9 interaction; AlphaScreen, biotin-AF4 peptide binding to FLAG-AF9; hit rate 0.47% among 350,000; inhibition, % at 10 µM;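 active = every replicate reaching a set inhibition limit, whatever the replicate mean, cut at about 25% in these data; inconclusive = mean inhibition reaches that limit but some replicates miss it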
dFosB act-2: delta FosB (mouse) homodimer activation | shares compounds with dFosB act-1 | purified delta FosB, TAMRA-CDK5 oligo fluorescence polarization; normalised: neutral wells 0, positive control 100 | activation, % at 24.9 µM | 2,400 tested, under 10 active;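 active = highest replicate activation at or above 34% and every replicate reaching that threshold; inconclusive = meets only one of the two criteria; inactive = meets neither criterion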;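 note: higher polarization means more probe DNA bound by delta FosB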
A number is an active result; . = inactive; ? = inconclusive; / = no result shown. Compounds with a hit are over-represented: about 3.1% of the library has one in this group of screens.

SMILES	INS-1E GSIS act	DENV2 CPE rescue	RAD52 anneal inh	RAD54 branch	dFosB act-1	MLL AF4-AF9 inh	dFosB act-2
OC(CNCCc1ccccc1)COc1ccc(OCC(O)CNCCc2ccccc2)cc1 (stereo not drawn)	/	.	.	.	19	.	.
COc1ccc(Cl)cc1NC(=O)Cn1nnc(C(=O)NCCc2ccc(OC)c(OC)c2)c1N	.	.	.	.	38	.	.
CC(=O)c1ccc(N2CCN(C(=O)c3ccc4ccccc4n3)CC2)cc1	.	.	.	/	.	.	/
Cc1cccc(-n2nnnc2SCC(=O)c2cc(C)n(Cc3ccco3)c2C)c1	/	/	/	.	21	/	.
CCc1cccc2c(C(=O)COC(=O)c3ccc(O)cc3)c[nH]c12	.	.	.	.	36	.	.
COc1ccccc1C(=O)Nc1nc2cc3c(cc2s1)OCO3	.	.	.	.	.	.	/
COc1cc(-c2ccc3c(=O)c4ccccc4n(C)c3c2)cc(OC)c1OC	.	.	.	.	35	.	.
O=C(CCC(=O)Nc1ccccc1Cl)NNC(=O)COc1ccc([N+](=O)[O-])cc1	.	.	.	.	16.7	.	.
COc1ccc(N(CC(=O)N2CCN(c3ccc(Cl)cc3)CC2)S(=O)(=O)c2c(C)n[nH]c2C)cc1	.	.	.	.	77.2	.	.
Cc1cc(C)c2nc(/N=C(\N)NC(=O)Nc3ccccc3)nc(C)c2c1	.	/	/	.	52	/	.
O=C(NNC(=O)c1cc(Br)c(Br)s1)c1csc(N2CCOCC2)n1	.	.	.	/	44	.	.
O=C(C[n+]1cccc2ccccc21)c1ccccc1	.	/	/	.	.	/	/
CCC(C)C(NC(N)=O)C(=O)Nc1ccc(OCc2ccccc2)cc1 (stereo not drawn)	.	/	.	.	43	.	.
CC(C)c1ccc(N(C(=O)c2snc(C(N)=O)c2N)C(C(=O)NC2CCCC2)c2ccncc2)cc1 (stereo not drawn)	.	.	.	.	40	.	.
O=C(COc1ccc([N+](=O)[O-])cc1)Nc1ccccc1C(=O)NC1CC1	.	.	.	/	25.6	.	.
O=C(Nc1cc(F)ccc1F)N[C@H]1CC[C@H](CCn2cc(C3CC3)nn2)O[C@H]1CO	.	.	.	.	/	.	/
CCCCNC(=S)N/N=C/c1ccc(OCC(=O)Nc2c(C)cc(C)cc2C)c(OC)c1	.	.	.	/	22	.	.
C[C@H](NC(=O)C[C@@H]1C=C[C@H](NC(=O)C2CCOCC2)[C@@H](CO)O1)c1ccccc1	.	.	.	.	/	.	/
C[C@@H]1CN([C@H](C)CO)C(=O)CCCn2cc(nn2)CO[C@@H]1CN(C)Cc1ccc2c(c1)OCCO2	.	.	.	.	/	.	/
CCOc1ccc(NC(=O)[C@@H](NC(=O)c2ccccc2)[C@@H](C)CC)cc1	.	/	/	/	.	/	/
Cc1cc(C)c(NC(=O)Cn2nnc(C(=O)NCCc3ccccc3)c2N)c(C)c1	/	/	/	.	.	/	/
Cc1cccc(NC(=O)CCCn2c(=S)[nH]c3ccccc3c2=O)c1	.	.	.	.	25	.	.
O=[N+]([O-])c1ccc(CNc2ccc(F)cc2)s1	.	.	.	.	.	.	/
O=C(Nc1ccc(-c2nc3ccccc3[nH]2)cc1)c1ccc2c(c1)OCO2	.	.	.	.	58	.	.
COc1ccc(NC(=O)Cn2nnc(C(=O)Nc3ccc(F)c(Cl)c3)c2N)cc1OC	.	.	.	.	23	.	.
SMILES	INS-1E GSIS act	DENV2 CPE rescue	RAD52 anneal inh	RAD54 branch	dFosB act-1	MLL AF4-AF9 inh	dFosB act-2
C/C(=N\NC(=O)c1nnn(-c2nonc2N)c1CSc1ccc(C)cc1)c1ccco1	.	.	.	.	18	.	.
O=C1O[C@H](c2ccccc2)[C@H](c2ccccc2)N2[C@H]1[C@@H](C(=O)NC[C@H](O)c1ccccc1)[C@]1(C(=O)Nc3ccc(C#CCCO)cc31)[C@H]2c1ccc(OCCO)cc1	/	.	.	.	/	.	/
C[C@@H]1CN([C@@H](C)CO)C(=O)c2cc(-c3cncnc3)cnc2O[C@@H]1CN(C)Cc1ccc(Oc2ccccc2)cc1	.	.	.	.	/	.	/
CCS(=O)(=O)N1CC2(CN(Cc3ccc4c(c3)OCO4)[C@@H](CO)c3[nH]c4cc(OC)ccc4c32)C1	.	/	/	/	/	/	/
NS(=O)(=O)c1ccc(CNC(=O)c2cc(-c3ccccn3)nc3ccc(Cl)cc23)cc1	.	.	.	/	21	.	.
COc1ccccc1NS(=O)(=O)c1cccc(NC(=O)Nc2ccc(Cl)cc2)c1	.	.	.	/	26	.	.
COC(=O)c1c(NC(=O)CSc2ncnc3[nH]ncc23)sc2c1CCC2	.	.	.	/	29	.	.
COc1ccccc1NC(=O)c1cc(S(=O)(=O)N2CCc3ccccc32)ccc1F	.	.	.	.	30.2	.	.
C[C@H](CO)N1C[C@H](C)[C@H](CN(C)Cc2ccc(O)cc2)OCc2cnnn2CCCC1=O	.	.	.	.	/	.	/
O=C(N[C@H]1CC[C@@H](CCNS(=O)(=O)c2ccccc2Cl)O[C@H]1CO)c1ccc(F)cc1	.	.	.	.	/	.	/
O=C(Nc1ccc(Cc2ccc(NC(=O)C3CC3)cc2)cc1)C1CC1	.	.	.	/	.	.	/
C[C@@H]1CCCCO[C@H](CN(C)S(=O)(=O)c2ccccc2)[C@@H](C)CN([C@@H](C)CO)C(=O)c2cc(NC(=O)c3ccccc3)ccc2O1	.	.	.	.	/	.	/
Cc1cccc(C)c1NC(=O)CN1C(=O)CCSc2ccc(S(=O)(=O)N3CCCC3)cc21	.	.	.	.	48	.	.
CCCC#Cc1ccc2c(c1)O[C@@H](CN(C)Cc1cccnc1)[C@@H](C)CN([C@@H](C)CO)S2(=O)=O	.	?	.	.	/	.	/
CCN(CC)CCC(=O)N1C/C(=C/c2ccccc2)C(=O)/C(=C\c2ccccc2)C1	.	.	.	/	.	.	/
Cc1ccc(-c2c(C(=O)N/N=C/c3cccc(Cl)c3)nnn2-c2nonc2N)cc1	.	.	.	.	47	.	.
COc1ccc(S(=O)(=O)N(C)C[C@@H]2OCCCC[C@H](C)Oc3ccc(NC(=O)Nc4ccc(C(F)(F)F)cc4)cc3C(=O)N([C@H](C)CO)C[C@@H]2C)cc1	.	.	.	.	/	.	/
CCCn1nnc(NC(=S)NC(=O)c2ccc(-c3ccc(Br)cc3)o2)n1	/	.	.	/	.	.	/
COc1ccc(CNc2nc3c(c(=O)[nH]c(=O)n3C)n2Cc2ccccc2C)cc1	.	.	.	.	18	?	.
C[C@@H]1CCCCO[C@H](CN(C)C(=O)NC2CCCCC2)[C@H](C)CN([C@@H](C)CO)C(=O)c2cc(NC(=O)CCCN(C)C)ccc2O1	.	.	.	.	/	.	/
CCCNC(=O)[C@@H]1[C@@H](CO)[C@@H]2Cn3c(cccc3=O)[C@H]1N2Cc1cc(F)ccc1F	.	.	.	.	/	.	/
O=C(NCC1CC1)[C@@H]1[C@@H](CO)[C@@H]2Cn3c(ccc(-c4cccc(F)c4)c3=O)[C@@H]2N1CC1CCCC1	.	.	/	.	/	.	/
CCc1ccc(NC(=O)C2CCCN(S(=O)(=O)c3ccc4[nH]c(=O)ccc4c3)C2)cc1 (stereo not drawn)	.	.	.	.	29.3	.	.
